According to PubChem BioAssay (NCATS):
Records with an inconclusive call do not appear. The source made the active and inactive calls. Calls come from the whole dose curve; as a rule, active = well fitted curve in the direction sought with a large enough effect; inconclusive = small, poorly fitted or top-dose-only effect, or another doubt; inactive = no such curve, though single readings can be large; an effect the other way counts as inactive or inconclusive.

How the values were obtained:
[1] = target: Glutathione peroxidase 1 (Homo sapiens) (UniProt P07203); experiment: Primary qHTS Assay for Inhibitors of Recombinant Selenoprotein Glutathione Peroxidase 1 (GPX1) (AID 1845191); note: nearly all actives have a fitted effect of over 65% in size
Sequence of Glutathione peroxidase 1 (Homo sapiens) (P07203 whole entry, looked up): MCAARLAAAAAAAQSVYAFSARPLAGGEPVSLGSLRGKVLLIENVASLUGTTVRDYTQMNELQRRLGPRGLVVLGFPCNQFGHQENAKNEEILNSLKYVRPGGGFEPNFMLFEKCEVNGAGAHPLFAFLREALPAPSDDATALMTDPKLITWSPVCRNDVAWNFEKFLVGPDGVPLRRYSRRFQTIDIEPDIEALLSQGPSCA
Method in brief: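 GR-coupled assay: compounds preincubated 30 min at room temperature with GPX1, then reaction started with CHP; final 10 nM GPX1, 1 mM GSH, 0.5 mM CHP, 0.5 mM NADPH, 100 nM GR, 0.01% BSA, pH 7.5 Tris buffer. NADPH fluorescence (340/450 nm) read at 0 and 15 min.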

[2] = target: Phospholipid hydroperoxide glutathione peroxidase GPX4 (Homo sapiens) (UniProt P36969); experiment: Primary qHTS Assay for Inhibitors of Recombinant Selenoprotein Glutathione Peroxidase 4 (GPX4) (AID 1845192); note: series mostly up to about 50 µM; nearly all actives have a fitted effect of over 65% in size
Sequence of Phospholipid hydroperoxide glutathione peroxidase GPX4 (Homo sapiens) (P36969 whole entry, looked up): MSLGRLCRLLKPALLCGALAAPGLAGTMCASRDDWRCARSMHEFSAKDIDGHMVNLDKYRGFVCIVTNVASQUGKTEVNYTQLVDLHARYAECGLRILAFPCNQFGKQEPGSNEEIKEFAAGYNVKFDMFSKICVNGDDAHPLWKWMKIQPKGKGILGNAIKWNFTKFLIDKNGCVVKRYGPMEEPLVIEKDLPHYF
Method in brief: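 GR-coupled assay: recombinant GPX4 preincubated 30 min with compound at room temperature; final 200 nM GPX4, 1 mM GSH, 0.5 mM cumene hydroperoxide, 0.5 mM NADPH, 100 nM GR, 0.01% BSA, pH 7.5 Tris. NADPH fluorescence (340/450 nm) read at 0 and 15 min.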

[3] = target: Luciferin 4-monooxygenase (Photinus pyralis) (UniProt P08659); experiment: Primary firefly luciferase (FLuc) qHTS assay for identification of artifact compounds. (AID 1845220); note: series mostly up to about 54 µM; nearly all actives have a fitted effect of over 60% in size
Method in brief: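 Titrated compounds were incubated 15 min at RT, protected from light, with luciferin and ATP at 10 uM; reaction started with 10 nM FLuc, luminescence imaged at 5 min, and concentration-response fitted by Hill equation.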

[4] = Primary fluorescence-based thiol-reactive (MSTI) qHTS assay for identification of artifact compounds. (AID 1845221);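 note: series mostly up to about 54 µM; thiol-reactive compounds lower the probe fluorescence signal; nearly all actives have a fitted effect of over 65% in size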
Method in brief: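 qHTS titration of compound; 4 uM MSTI, PBS pH 7.4, 2% DMSO; 1 h RT, dark; fluorescence 525/598 nm; normalized to Acetyl-MSTI and MSTI; 4-parameter Hill fit.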

[5] = tested on: Nanoluciferase (engineered Oplophorus gracilirostris luciferase); experiment: Primary Nanoluciferase (NLuc) qHTS assay for identification of artifact compounds. (AID 1845222);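 note: NLuc secreted into diluted conditioned medium of S16 cells; series mostly up to about 54 µM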
Method in brief: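 qHTS format, against NLuc in S16 cell-conditioned medium. Nano-Glo substrate 1:100 was added after 15 min at room temperature. Luminescence was taken after a further 5 min.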

Measured: Potency

CCC(C)(O)C(O)C(=O)OCc1ccc(O[C@@H]2O[C@H](CO)[C@@H](O)[C@H](O)[C@H]2O)c(OC)c1 (stereo not given in full)
inactive: [1] | [2] | [3] | [4] | [5]

CC(=O)OC1C(O)CC(O[C@@H]2O[C@H](CO)[C@@H](O)[C@H](O)[C@H]2O)C2CCC3C(=O)OC(c4ccoc4)CC3(C)C21 (stereo not given in full)
inactive: [1] | [2] | [3] | [4] | [5]

C[C@@H]1CC[C@]2(C(=O)O[C@@H]3O[C@H](CO)[C@@H](O)[C@H](O)[C@H]3O)CC[C@]3(C)C(=CCC4[C@@]5(C)C[C@@H](O)[C@H](O)C(C)(C)C5CC[C@]43C)C2[C@]1(C)O (stereo not given in full)
inactive: [1] | [2] | [3] | [4] | [5]
